# TDP1 cell CPT – DT40-hTDP1 cell growth loss with CPT. chicken DT40 Tdp1-/-;hTDP1 cells + 20 nM CPT, ATP luminescence, 48 h. Potency, µM (titrated, usually from 46.2 µM), without a hit: top-dose activity change, negative = growth inhibition, usual class: inhibitors. 420,000 tested, 12% active. AID 686979; note: nearly all actives have a fitted effect of over 55% in size
#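 Chicken DT40 Tdp1-/- cells stably complemented with human TDP1 were seeded at 400 cells/well in medium containing 20 nM camptothecin, exposed to pin-transferred compounds, and grown at 37 °C for at least 48 hr. Viability was read as ATP luminescence.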
# DT40 TDP1 no CPT – qHTS for Inhibitors of human tyrosyl-DNA phosphodiesterase 1 (TDP1): qHTS in cells in absence of CPT; DT40 Tdp1-/- hTDP1 cells, no CPT, ATP luminescence, 48 h; 420,000 tested, 15% active; AID 686978, 2013; Potency, µM (titrated, usually from 46.2 µM), for the others: top-dose activity change, negative = growth inhibition, usual class: inhibitors; note: nearly all actives have a fitted effect of over 55% in size
#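 A cellular qHTS used chicken DT40 cells lacking endogenous Tdp1 but carrying stably transfected human TDP1. Compounds were applied without camptothecin, and cell growth kinetics were judged by ATP-dependent luminescence after ≥48 hr.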
# KB-V1 cytotox – kills drug-selected multidrug resistant KB-V1 cells | 400,000 tested, 3.4% active | Potency, µM (doses to about 46.1 µM), most hits filed as cytotoxic | KB-V1 MDR cells viability, CellTiter-Glo, 72 h; note: nearly all actives have a fitted effect of over 60% in size
#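 Compound-treated KB-V1 multidrug-resistant cells, 72 h, 37 degrees C; viability by CellTiter-Glo. Fitted qHTS curves give the values.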
# HT1080 IDH1KD tx – toxicity to HT-1080 IDH1 knockdown cells (counter line). HT-1080 IDH1 knockdown viability, ATP luminescence, 48 h. Potency, µM (series often up to 46.1 µM), for inactives: at the highest dose activity, negative = toxicity, most hits filed as cytotoxic. 360,000 tested, 2% active. AID 686971;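 note: 0% = DMSO wells and -100% = cell-free medium wells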
#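 % activity derives from luminescence (CellTiter-Glo), normalised to DMSO and no-cell wells. HT-1080-IDH1KD cells, 750/well, had 48 h compound exposure at 37 °C.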
# KB-3-1 tox – kills parental KB-3-1 adenocarcinoma cells | KB-3-1 viability, CellTiter-Glo ATP luminescence, 72 h | Potency, µM (doses to about 46.1 µM), most hits filed as cytotoxic | 400,000 tested, 1.4% active | AID 1347075; note: nearly all actives have a fitted effect of over 60% in size
#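 Parental KB-3-1 adenocarcinoma cells in phenol-red-free DMEM with 10% FBS were pin-treated with compounds at several concentrations, incubated 72 h at 37 °C, and viability read by CellTiter-Glo luminescence; concentration-effect curves were fitted after normalization.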
# HT1080NT lethal – kills 2HG-producing HT-1080-NT fibrosarcoma cells; AID 686970; Potency, µM (top dose mostly 46.1 µM), inactives show top-dose activity, negative = less viability, hits mostly cytotoxic; 360,000 tested, 1.6% active; HT-1080-NT fibrosarcoma viability, CellTiter-Glo ATP luminescence, 48 h;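 note: NT is the 2HG producing partner of a matched IDH1 knockdown line; 0% = DMSO-treated cells and -100% = media-only wells without cells; nearly all actives have a fitted effect of over 55% in size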
#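 Viability of the 2HG-overproducing fibrosarcoma line after 48 hours of compound exposure at 37 degrees C was determined by luminescence with CellTiter-Glo, and concentration-effect curves were then fitted and categorized.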
# * hit, by the source's call; i = inactive; ? = inconclusive; . = no result shown; [ ] = dose if it differs, or a comment. An excerpt weighted towards active compounds, which were near 19% of everything screened. Calls come from the whole dose curve; as a rule, active = well fitted curve in the direction sought with a large enough effect; inconclusive = small, poorly fitted or top-dose-only effect, or another doubt; inactive = no such curve, though single readings can be large; an effect the other way counts as inactive or inconclusive. Unless noted, % is set by controls: 0 for no effect and ±100 for the full control effect; potency is the fitted concentration of half-maximal effect.
SMILES,TDP1 cell CPT,DT40 TDP1 no CPT,KB-V1 cytotox,HT1080 IDH1KD tx,KB-3-1 tox,HT1080NT lethal
CSCCC(NC(=O)OCc1ccccc1)NC(=O)OCc1ccccc1,7%,-7%,i,3%,i,20%
CCCN1CNc2c(c(=O)[nH]c(=S)n2CCc2ccc(Cl)cc2)C1,?,?,.,0%,.,-7%
CCCCCCCCCn1c2c(c(=N)c3c1CCC3)CCCC2,0.026µM*,0.018µM*,i,4.6µM*,?,7.3µM*
CCc1nc(N2CCN(S(=O)(=O)c3ccc(Br)cc3)CC2)c2c(C)c(C)sc2n1,?,23µM*,?,7%[9.24 µM],i,0%
Cc1ccc(/C=C2/NC(=O)N(Cc3ccc(Br)cc3)C2=O)o1,?,?,i,2%,i,-9%
COc1ccc(C(=O)C[C@@H]2OC3CCCCC3N2S(=O)(=O)c2ccc(C)cc2)cc1OC (some centres undefined),16µM*,16µM*,?,-6%,i,0%
CCOC(=O)c1cccc(NC(=O)CC(c2cc(OC)c(OC)c(OC)c2)N2Cc3ccccc3C2=O)c1 (centres undefined),?,?,i,.,i,.
CC(=O)N1c2ccc(S(=O)(=O)N3CCCC3C(=O)NCc3ccccc3Cl)cc2CC1C (centres undefined),?,?,i,-1%,i,-2%
COc1cc(NC(=O)CSCC(=O)Nc2cc(OC)cc(OC)c2)cc(OC)c1,-9%,-4%,i,8%,i,5%
CCOc1ccccc1CNC(=O)C1CCN(Cc2cc3ccccc3n2Cc2ccccc2)CC1,?,16µM*,i,.,i,.
C/C(=N\OC(=O)NC1CCCCC1)c1sc(-c2ccccc2)nc1C,26µM*,21µM*,?,-25%,?,-26%
Brc1cc(Br)c[n+](CCc2ccccc2)c1,11µM*,14µM*,i,.,i,.
CCOC(=O)C1=C(C)NC(C)=C(C(=O)OCCNC(=O)c2cccnc2)C1c1cccc([N+](=O)[O-])c1 (centres undefined),23µM*,?,i,-14%,i,-9%
Cc1cc(CCCCCCCCc2cc(C)cc(=O)o2)oc(=O)c1,?,16µM*,7.3µM*,-7%,i,6%
O=C(Nc1nnc(COc2ccccc2F)s1)Nc1ccccc1F,?,21µM*,i,?,i,?
COc1ccc(C(=O)N(Cc2ccco2)Cc2cccs2)c(OC)c1,?,?,i,.,i,.
Nc1ccc2nc(-c3ccccc3)[nH]c2c1,?,?,i,-19%,i,-17%
Cc1ccccc1CN1C(=O)C2(OCCCO2)c2ccccc21,11µM*,?,i,-27%,i,1%
NC(=O)c1ccc(NCC2COc3ccccc3O2)c([N+](=O)[O-])c1 (centres undefined),-25%,?,?,-22%,?,-1%
O=C1NC(=Nc2ccc(O)cc2)S/C1=C/c1ccco1,?,18µM*,8.2µM*,?,?,?
Cc1c(CCOC(=O)c2cc([N+](=O)[O-])cc([N+](=O)[O-])c2)sc[n+]1CC(=O)c1ccccc1,-25%,0%,i,8%,i,0%
CCCCCc1c(-c2ccc(OC)cc2)ncn1CCc1ccccc1OC,13µM*,15µM*,10µM*,16µM*,?,21µM*
CCCCCCCCN1C(=O)[C@H](CC(=O)NCc2ccc(C)o2)C[C@@]2(C(=O)OC)CCCCC=C12,?,21µM*,?,?,i,?
O=C(COc1ccc(-c2nnco2)cc1)Nc1cc([N+](=O)[O-])ccc1F,-19%,-10%,i,17%,i,12%
Cc1ccc(S(=O)(=O)N2CCOCC2)cc1NC(=O)CN1CCN(c2ccc(O)cc2)CC1,?,26µM*,i,5%,i,15%
SMILES,TDP1 cell CPT,DT40 TDP1 no CPT,KB-V1 cytotox,HT1080 IDH1KD tx,KB-3-1 tox,HT1080NT lethal
CCCNc1cc(=S)nc(N)[nH]1,?,?,i,1%,i,1%
CNc1oc(-c2cccs2)nc1S(=O)(=O)c1ccccc1,4%,-19%,?,-2%,i,-7%
CC(=O)C(C(c1ccccc1)N1CCOCC1)N1CCOCC1 (centres undefined),?,18µM*,i,1%,?,-4%
COc1ccc(N2CCN(C(=O)CCS(=O)(=O)c3ccc(C)cc3)CC2)cc1,?,-29%,?,3%,i,0%
Fc1ccc(-c2csc(-c3nc(-c4ccc(Br)s4)cs3)n2)cc1,10%,-20%,i,.,i,.
CC1CN(C(=O)CCC(=O)NCc2cccs2)c2cc(Cl)ccc2O1 (centres undefined),?,-13%,i,.,i,.
CCN(CC)S(=O)(=O)c1ccc2nc(NC(=O)c3ccccc3OC)sc2c1,?,5.2µM*,?,.,i,.
O=S(=O)(Nc1ccc(OC(F)F)cc1)c1ccc(-c2ccon2)s1,1%,?,i,-17%,i,-1%
CC(C)OCCCNC(=O)c1ccc2c(c1)N(Cc1c(F)cccc1Cl)C(=O)c1ccccc1S2,23µM*,26µM*,i,.,i,.
CCc1ccc(CNC(=O)c2ccc3c(c2)c(C)c(C)n3Cc2ccccc2)cc1,18µM*,?,i,.,i,.
O=C(Cn1c(=O)oc2ccccc21)Nc1ccc(Br)cc1,-1%,-2%,i,-23%,i,-23%
Cc1cc(OCC(=O)N(Cc2ccco2)c2c(N)n(Cc3ccccc3)c(=O)[nH]c2=O)ccc1Cl,26µM*,?,i,-1%,i,-14%
COc1ccccc1Nc1nc(N)nc(CSc2nnc(C)s2)n1,-24%,-14%,i,-2%,i,-5%
